PubChem BioAssay
A number with no mark means an inactive call. How the calls were made is not given here.

Target: Pantothenate synthetase (Mycobacterium tuberculosis (strain ATCC 25618 / H37Rv)) (UniProt P9WIL5)
Test: Recombinant Mtb pantothenate synthetase (PanC) inhibitors, coupled enzyme, confirmatory (AID 375);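 further: 0% = full reaction with vehicle and 100% = no enzyme background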
Conditions: coupled enzyme assay; at 10 µM, stronger effect = higher value

Pantothenate synthetase (Mycobacterium tuberculosis (strain ATCC 25618 / H37Rv)), sequence (P9WIL5 whole entry, looked up): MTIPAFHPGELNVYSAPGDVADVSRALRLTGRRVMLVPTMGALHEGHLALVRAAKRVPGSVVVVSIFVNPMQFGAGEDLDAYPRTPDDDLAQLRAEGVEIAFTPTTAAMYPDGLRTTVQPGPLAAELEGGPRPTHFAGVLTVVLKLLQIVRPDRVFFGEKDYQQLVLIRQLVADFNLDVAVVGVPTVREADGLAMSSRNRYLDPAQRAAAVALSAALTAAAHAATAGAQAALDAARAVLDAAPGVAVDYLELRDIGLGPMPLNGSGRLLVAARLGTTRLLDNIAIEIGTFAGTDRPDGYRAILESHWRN

Structure (SMILES) | inhibition [%]
O=P(O)(CCc1ccccc1)CN1CCCCC1 | 6
Oc1cnc2ccccc2c1CN1CCOCC1 | 4
O=C(C1CCCN(S(=O)(=O)c2cnc[nH]2)C1)N1CCN(c2ccc(Cl)cc2)CC1 (stereo not given) | 0
CC(C)Cc1nc(S(=O)(=O)c2ccc(Cl)cc2)c(N2CCOCC2)o1 | 0
CCOC(=O)c1c(C)[nH]c(C(=O)COC(=O)C2CC2C)c1C (stereo not given) | 0
CCN(CC)Cc1csc(C(N)=O)c1 | 5
O=C1CCCC2=C1C(c1cccs1)n1nc(SCc3ccccc3F)nc1N2 (stereo not given) | 0
CCOc1ccc2cc(C#N)c(SCC(=O)N3CCC(C)CC3)nc2c1 | 10
CCOC(=O)c1cnc(-n2nc(C)cc2C)nc1NC(C)c1ccccc1 (stereo not given) | 0
CC(=O)c1cccc(N(CC(=O)N2CCCC2)S(C)(=O)=O)c1 | 0
CCOC(=O)N1CCN(CCC(=O)c2ccc(Cl)cc2)CC1 | 2
CCCn1c(=N)n(CCOc2ccc(OC)cc2)c2ccccc21 | 0
O=C(Nc1ccc2c(c1)OCO2)N1CCN(c2ncccn2)CC1 | 0
COCCSc1ccccc1C(=O)Nc1nncs1 | 0
CCn1nc(CC(=O)Nc2nnc(CC(=O)N3CCCCC3)s2)c2ccccc2c1=O | 0
CCc1nn2c(=O)cc(CSc3nc4sc5c(c4c(=O)n3C)CCCC5)nc2s1 | 0
Cc1ccc(OCCC(=O)OCC(=O)C(C)(C)C)cc1 | 8
Cc1nc2ccc(S(=O)(=O)NCC(=O)O)cc2s1 | 4
COc1ccc(-c2n[nH]c(C)c2-c2ccc(Cl)cc2)c(O)c1OC | 0
CCOCCCNC(=O)CC1Oc2ccc(C)cc2NC1=O (stereo not given) | 0

Structure (SMILES) | inhibition [%]
C/C=C(/C(=C/C)c1ccc(O)cc1)c1ccc(O)cc1 | 0
COC(=O)c1cccc(NC(=O)C2COc3ccccc3O2)c1C (stereo not given) | 0
CCCCn1c(SCC(=O)N2CC(=O)Nc3ccccc32)nnc1-c1ccoc1C | 3
c1ccc(Cc2nn3c(Cn4cnc5ccccc54)nnc3s2)cc1 | 4
COc1cccc(-c2cc(C(=O)Nc3cc(OC)c(OC)c(OC)c3)no2)c1 | 0
CCN1C(=O)/C(=C2\C=Cc3ccccc3N2CC)OC1=S | 11
C=CCNC(=O)CSc1ccc(Cl)cc1 | 0
COCCn1c(=O)[nH]c2cc(C(=O)N3CCN(c4ccccc4OC)CC3)ccc2c1=O | 2
O=C(C1CCCN(S(=O)(=O)c2cccnc2)C1)N1CCN(c2ccccn2)CC1 (stereo not given) | 0
COc1ccc(N2CCN(C(=O)CN3C(=O)C4CC=CCC4C3=O)CC2)cc1 (stereo not given) | 0
CCC(C)c1ccc(NC(=O)c2cccnc2)cc1 (stereo not given) | 9
Cc1cc(C)c2cc3c(ccn3C3OC[C@H](O)[C@H](O)[C@H]3O)cc2n1 (stereo not given in full) | 4
CCn1c(SCC(=O)N2CCN(c3ccc(Cl)cc3)CC2)nc2ccccc2c1=O | 0
CCC(=O)O[C@]1(C(=O)CCl)[C@@H](C)C[C@H]2[C@@H]3CCC4=CC(=O)C=C[C@]4(C)[C@@]3(F)[C@@H](O)C[C@@]21C | 0
CCNC(=O)c1ccc(NS(=O)(=O)c2ccccc2)cc1 | 6
Cc1cccc(N2CCN(Cc3c(C)n(C)n(-c4ccccc4)c3=O)CC2)c1C | 0
CCc1ncc(C(O)c2cccc(OC)c2OC)n1C (stereo not given) | 0
Cn1nnnc1SCC(=O)Nc1ccccc1-c1ccccc1 | 2
COc1cc(C(=O)OC(C)CN2CCCC2)cc(OC)c1OC (stereo not given) | 4
COc1ccc(C2C=C(c3ccccc3)Nc3ncnn32)cc1 (stereo not given) | 4
